The source of these data is PubChem BioAssay (NCI).

Among the test systems are HCT-15 colon; HT29 colon; SNB-75 CNS; SNB-19 CNS; U251 CNS; PC-3 prostate; SK-MEL-5 melanoma; UACC-62 melanoma; LOX IMVI melanoma; SK-MEL-28 melanoma.
Assay in all cases: NCI-60 one-dose screen, 48 h (100 = growth as untreated, 0 = no growth, -100 = all killed)
Common to all, as to settings: 10 µM unless noted

The structures appear in SMILES notation. About 83,000 compounds went through this panel and 20% of them were active in at least one assay; those are over-represented in the sample as a whole.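 The endpoint reported here, percent growth, reads 100 for growth as untreated, 0 for no net growth and -100 for all cells dead.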 Unmarked numbers belong to inactive results. Calls of active or inactive are those of the source. Rule for the calls: active = growth percent below 10; inactive = the rest.

As for `CCC1(C)CC(CCNCc2ccccc2O)(c2ccc(C)cc2)CCO1` (stereo not given), the growth in the assay with HCT-15 colon was 98.3%; with HT29 colon, 107%; with SNB-75 CNS, 91.8%; with SNB-19 CNS, 102%; in the assay with U251 CNS it was 99.1%; in the assay with PC-3 prostate it was 99.1%. Also, the growth with SK-MEL-5 melanoma is 97.7%; in the assay on UACC-62 melanoma, 103%; in the assay with LOX IMVI melanoma, 99.8%; with SK-MEL-28 melanoma it was 106%.

On to `O=C1NC(=O)C(=Cc2cn(C(=O)c3ccccc3)c3ccccc23)C(=O)N1`, for which the growth was 101% with HCT-15 colon; 97% in the assay with HT29 colon; 73.1% in the assay with SNB-75 CNS; 97.6% in the assay with SNB-19 CNS; 102% in the assay on U251 CNS; 79.4% in the assay on PC-3 prostate. Moreover, the growth was 92.3% with SK-MEL-5 melanoma, 85.9% with UACC-62 melanoma, 90.8% in the assay on LOX IMVI melanoma and 111% in the assay with SK-MEL-28 melanoma.

Take `OCCCCCNC1CCCCC1`: the growth with HCT-15 colon is 96.1%; in the assay with HT29 colon, 90.7%; in the assay on SNB-75 CNS, 101%; in the assay on SNB-19 CNS, 112%; in the assay on U251 CNS, 101%; in the assay with PC-3 prostate, 101%. Further, the growth in the assay on SK-MEL-5 melanoma is 96.7%; in the assay with UACC-62 melanoma it was 102%; with LOX IMVI melanoma, 101%; in the assay on SK-MEL-28 melanoma, 95%.

Consider `COc1cc([C@@H]2c3cc4c(cc3[C@H](OC(C)=O)[C@H]3COC(=O)[C@H]23)OCO4)cc(OC)c1OC`, for which the growth in the assay with HCT-15 colon was 9.64% (active); in the assay with HT29 colon, 5.66% (active); in the assay with SNB-75 CNS, 41.4%; in the assay with SNB-19 CNS, 39.4%; with U251 CNS, 18.9%; with PC-3 prostate, 30.2%. Moreover, the growth with SK-MEL-5 melanoma is -17.6% (active); in the assay with UACC-62 melanoma it was 43.2%; in the assay with LOX IMVI melanoma, 18.7%; in the assay on SK-MEL-28 melanoma it was 64.3%.

With `N/C(=N\N=C\c1ccc(-c2ccccc2)cc1)N[N+](=O)[O-]`, the growth was 31.6% with HCT-15 colon; 14% in the assay on HT29 colon; -1.49% (active) with SNB-75 CNS; 55.3% with SNB-19 CNS; 31.1% with U251 CNS; 29.8% with PC-3 prostate. Further, the growth in the assay with SK-MEL-5 melanoma is 19.8%; with UACC-62 melanoma, 49.4%; with LOX IMVI melanoma it was 41.9%; with SK-MEL-28 melanoma it was 54%.

Take `COc1cc(/C=C/[N+](=O)[O-])c([N+](=O)[O-])cc1OC`: the growth in the assay with HCT-15 colon was -45.2% (active); in the assay with HT29 colon, -66% (active); in the assay with SNB-75 CNS, 55.3%; in the assay on SNB-19 CNS, 96.3%; in the assay with U251 CNS it was 15.7%; in the assay on PC-3 prostate, 51.5%. Besides, the growth in the assay with SK-MEL-5 melanoma was 56.2%; in the assay with UACC-62 melanoma it was -7.94% (active); with LOX IMVI melanoma it was -68.1% (active); in the assay with SK-MEL-28 melanoma, 38.4%.

For `C[C@@H]1O[C@@H](O[C@H]2C[C@@H](O)[C@]3(CO)C4C(CC[C@]3(O)C2)[C@@]2(O)CC[C@H](C3=CC(=O)OC3)[C@@]2(C)C[C@H]4O)[C@H](O)[C@H](O)[C@H]1O` (stereo not given in full), the growth was -74.6% (active) in the assay on HCT-15 colon; -85.2% (active) in the assay on HT29 colon; -83.9% (active) with SNB-75 CNS; -94.6% (active) in the assay on SNB-19 CNS; -97.3% (active) in the assay with U251 CNS; 6.86% (active) in the assay with PC-3 prostate. Also, the growth with SK-MEL-5 melanoma was -95.5% (active); in the assay with UACC-62 melanoma it was -66.5% (active); with LOX IMVI melanoma, -88.2% (active); with SK-MEL-28 melanoma it was -87.6% (active).

Consider `CCc1ccccc1[C@@H]1C[C@]2(C)CCO[C@@H]2OO1`, for which the growth was 107% in the assay with HCT-15 colon; 98.4% in the assay with HT29 colon; 84.7% with SNB-75 CNS; 93.6% in the assay on SNB-19 CNS; 99.2% in the assay with U251 CNS; 100% in the assay on PC-3 prostate. Besides, the growth in the assay with SK-MEL-5 melanoma was 102%; with UACC-62 melanoma, 99.9%; with LOX IMVI melanoma, 99.9%; in the assay on SK-MEL-28 melanoma, 110%.

`O=P(N1CC1)(N1CC1)N1CCc2ccccc21`: the growth was 115% in the assay on HCT-15 colon; 104% with HT29 colon; 91.1% in the assay on SNB-75 CNS; 102% with SNB-19 CNS; 95.5% in the assay with U251 CNS; 88.6% in the assay on PC-3 prostate. Also, the growth in the assay on SK-MEL-5 melanoma is 109%; in the assay on UACC-62 melanoma it was 92.8%; in the assay on LOX IMVI melanoma it was 93.3%; in the assay with SK-MEL-28 melanoma it was 115%.

With `O=[N+]([O-])c1ccc([Se]C2CCCCC2Cl)c([N+](=O)[O-])c1` (stereo not given), the growth is 88.3% in the assay with HCT-15 colon; 60.7% in the assay on HT29 colon; -39.9% (active) with SNB-75 CNS; 56.2% in the assay with SNB-19 CNS; 20.4% in the assay with U251 CNS; 58.9% with PC-3 prostate. Moreover, the growth in the assay with SK-MEL-5 melanoma is 68.6%; in the assay with UACC-62 melanoma, 72.2%; with LOX IMVI melanoma, -55.2% (active); with SK-MEL-28 melanoma, 72.6%.

On to `CC(=O)O[C@H](C[C@H](C(C)C)N(C)C(=O)[C@@H](NC(=O)[C@H]1CCCN1C)C(C)C)c1nc(C(=O)N[C@@H](Cc2ccccc2)C[C@H](C)C(=O)O)c(C)s1`, for which the growth with HCT-15 colon is 17.7%; with HT29 colon it was 2.64% (active); in the assay on SNB-75 CNS it was 50.5%; with SNB-19 CNS, 33.2%; in the assay with U251 CNS, 5.53% (active); in the assay on PC-3 prostate it was 19.2%. For the same molecule, the growth in the assay on SK-MEL-5 melanoma was -19.2% (active); with UACC-62 melanoma it was 39.3%; with LOX IMVI melanoma, 27.4%; with SK-MEL-28 melanoma, 61.9%.

As for `COc1ccc(Nc2ccc([N+](=O)[O-])cc2[N+](=O)[O-])cc1CN(CCCl)CCCl`, the growth with HCT-15 colon is 27.7%; in the assay with HT29 colon it was 13.2%; in the assay with SNB-75 CNS, 33.7%; in the assay on SNB-19 CNS, 22.3%; in the assay with U251 CNS it was 29.6%; with PC-3 prostate, 46.8%. The growth with SK-MEL-5 melanoma is 57.2%; in the assay with UACC-62 melanoma it was 12.1%; in the assay on LOX IMVI melanoma it was 3.66% (active); in the assay with SK-MEL-28 melanoma it was 73.6%.

Turning to `CN(C)C(=O)Oc1ccccc1-c1ccccc1`, the growth in the assay with HCT-15 colon is 103%; with HT29 colon, 101%; in the assay on SNB-75 CNS, 107%; with SNB-19 CNS, 104%; with U251 CNS, 101%; with PC-3 prostate, 91.9%. The growth in the assay on SK-MEL-5 melanoma was 102%; in the assay on UACC-62 melanoma, 104%; in the assay on LOX IMVI melanoma, 97%; with SK-MEL-28 melanoma, 116%.

As for `C/C(CC(C)(C)N1CC1)=N\NC(=O)Nc1cccc2ccccc12`, the growth was 60.8% in the assay on HCT-15 colon; 38.6% with HT29 colon; 58.8% with SNB-75 CNS; 63.5% in the assay on SNB-19 CNS; 57.3% with U251 CNS; 64.4% in the assay with PC-3 prostate. For the same molecule, the growth in the assay on SK-MEL-5 melanoma is 72.3%; in the assay with UACC-62 melanoma, 68.4%; in the assay on LOX IMVI melanoma it was 46.1%; in the assay with SK-MEL-28 melanoma, 102%.

`CCOP(=O)(NC[C@H]1O[C@](O)(CO)[C@@H](O)[C@@H]1O)OCC`: the growth with HCT-15 colon was 100%; with HT29 colon, 96.2%; in the assay on SNB-75 CNS, 80.2%; in the assay on SNB-19 CNS it was 97%; in the assay on U251 CNS, 101%; in the assay with PC-3 prostate it was 85.9%. Moreover, the growth is 96.5% in the assay on SK-MEL-5 melanoma, 99.8% in the assay on UACC-62 melanoma, 92.8% with LOX IMVI melanoma and 116% with SK-MEL-28 melanoma.
